DT40 TDP1 CPT: growth inhibition of DT40 Tdp1-/-;hTDP1 cells with camptothecin (screen for TDP1 inhibitors); chicken DT40 Tdp1-/-;hTDP1 cells + 20 nM CPT, ATP luminescence, 48 h; Potency, µM (series often up to 46.2 µM), for inactives: at the highest dose activity change, negative = growth inhibition, usual class: inhibitors; hit rate 12% among 420,000; also: nearly all actives have a fitted effect of over 55% in size
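Chicken DT40 Tdp1-/- cells stably complemented with human TDP1 were seeded at 400 cells/well in medium containing 20 nM camptothecin, exposed to pin-transferred compounds, and grown at 37 °C for at least 48 hr. Viability was read as ATP luminescence.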
VDR inhibitor: vitamin D3 receptor (human) inhibition; VDR-SRC2-3 peptide fluorescence polarization, 2 h; AID 504847; hit rate 0.93% among 400,000; P11473; Potency, µM, inactives show max response, negative = inhibition, actives largely listed as inhibitors
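FP read-out; VDR + SRC2-3 coactivator peptide; 23 nl compound by pintool; 2 h RT incubation; reagents held at 4 deg C, protected from light.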
GCN5L2 inh: blocks human GCN5L2 histone acetyltransferase; Potency, µM (series often up to 58.9 µM), without a hit: top-dose activity change, negative = inhibition, actives largely listed as inhibitors; GCN5L2 HAT assay, ThioGlo1 CoA-SH fluorescence; hit rate 0.21% among 390,000
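Free CoA generated was detected with ThioGlo1 (50uM) fluorescence at Ex340nm/Em540nm, read immediately and after 20 min at room temperature. Enzyme, 20 nM in HEPES pH 7.5 buffer, saw compounds 15 min before adding 75uM H3(1-25) peptide and 70uM acetyl-CoA.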
PLK1 PBD inh: inhibitors of human PLK1 polo-box domain binding | P53350 | Plk1 PBD binding of FITC phosphopeptide, fluorescence polarization | hit rate 2.8% among 360,000 | Potency, µM, for the others: max response, negative = inhibition, most hits filed as inhibitors; also: series mostly up to about 57 µM; nearly all actives have a fitted effect of over 65% in size
Target sequence (P53350 whole entry, looked up, the tested form may be a part): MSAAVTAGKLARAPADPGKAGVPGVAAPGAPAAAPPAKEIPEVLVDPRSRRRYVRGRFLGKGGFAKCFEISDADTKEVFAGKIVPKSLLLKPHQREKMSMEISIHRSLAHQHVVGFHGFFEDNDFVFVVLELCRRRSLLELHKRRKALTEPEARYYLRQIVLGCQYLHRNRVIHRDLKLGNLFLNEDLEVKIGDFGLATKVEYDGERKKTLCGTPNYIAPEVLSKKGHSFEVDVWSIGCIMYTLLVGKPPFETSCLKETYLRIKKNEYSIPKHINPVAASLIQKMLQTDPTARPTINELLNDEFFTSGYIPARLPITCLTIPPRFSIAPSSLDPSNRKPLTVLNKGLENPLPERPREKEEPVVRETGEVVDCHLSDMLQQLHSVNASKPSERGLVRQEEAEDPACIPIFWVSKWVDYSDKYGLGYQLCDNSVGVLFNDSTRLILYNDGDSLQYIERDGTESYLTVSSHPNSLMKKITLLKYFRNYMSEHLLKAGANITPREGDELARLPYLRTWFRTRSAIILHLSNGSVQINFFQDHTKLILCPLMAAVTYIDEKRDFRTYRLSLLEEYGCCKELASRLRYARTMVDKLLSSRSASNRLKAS
DT40 TDP1 no CPT: qHTS for Inhibitors of human tyrosyl-DNA phosphodiesterase 1 (TDP1): qHTS in cells in absence of CPT | DT40 Tdp1-/- hTDP1 cells, no CPT, ATP luminescence, 48 h | AID 686978, 2013 | hit rate 15% among 420,000 | Potency, µM (doses to about 46.2 µM), without a hit: top-dose activity change, negative = growth inhibition, actives largely listed as inhibitors; also: nearly all actives have a fitted effect of over 55% in size
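Camptothecin absent (DMSO only). Human TDP1-complemented DT40 knockout cells, 400 cells/well, 37 °C for minimum 48 hr; ATP measured via CellTiter-Glo, 30 min dark incubation, luminescence.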
TDP1 block: TDP1 (human) enzyme inhibition. Q9NUW8. Potency, µM (highest dose often 130 µM), for the others: top-dose activity change, negative = inhibition, most hits filed as inhibitors. recombinant TDP1, AlphaScreen DNA substrate cleavage. hit rate 0.28% among 350,000. AID 485290; also: nearly all actives have a fitted effect of over 40% in size
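Steps: enzyme plus compound, 15 min RT; add biotin/phosphotyrosine-FITC oligonucleotide (15 nM final), react 5 min; add donor/acceptor beads (10 ug/ml final), 10 min; read AlphaScreen. Tdp1 at 1 nM final.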
Starred values were filed as active, the others as inactive; [ ] = another dose, or the depositor's remark. Sampled rows, rich in hits. Any-hit rate of the full collection: about 18%. Calls follow the shape of the dose curve; as a rule, active = well fitted curve in the direction sought with a large enough effect; inconclusive = small, poorly fitted or top-dose-only effect, or another doubt; inactive = no such curve, though single readings can be large; an effect the other way counts as inactive or inconclusive. % is scaled to controls: 0 for no effect and ±100 for the full control effect; potency is read from the fitted curve at half-maximal effect.

How did COc1ccc(C2=Nc3ccc(OC(F)(F)F)cc3NC(c3cccnc3)=N2)cc1 do in these assays?
DT40 TDP1 CPT: 10µM*; VDR inhibitor: -12%; GCN5L2 inh: -6%; DT40 TDP1 no CPT: 6.5µM*; TDP1 block: 5%

What do the screens show for `COc1ccc(-c2cnnc(N/N=C/C(C)=C/c3ccccc3)n2)cc1`?
GCN5L2 inh: -6%; TDP1 block: -2%

Results for CCS(=O)(=O)c1ccc(C(=O)Nc2cccc(Cl)c2)c(Cl)c1Cl ?
DT40 TDP1 CPT: inconclusive; VDR inhibitor: 1%; GCN5L2 inh: 18%; PLK1 PBD inh: 0%; DT40 TDP1 no CPT: 21µM*; TDP1 block: 5%

How did Cc1ccccc1C(=O)NCc1ccc2c(c1)CCN2C(=O)c1ccc(F)cc1 do in these assays?
DT40 TDP1 CPT: -19%; VDR inhibitor: 14%; GCN5L2 inh: -1%; DT40 TDP1 no CPT: -25%; TDP1 block: 2%

How did COc1ccccc1N1CCN(C(=O)c2ccc(Nc3nc4ccccc4n4nnnc34)cc2)CC1 do in these assays?
DT40 TDP1 CPT: 9.2µM*; VDR inhibitor: -2%; GCN5L2 inh: -13%; DT40 TDP1 no CPT: inconclusive; TDP1 block: 8%

How did COc1ccc(-n2cc(-c3ccccc3)c3c(Nc4ccc(OC)c(OC)c4)ncnc32)cc1 do in these assays?
DT40 TDP1 CPT: inconclusive; VDR inhibitor: 5%; GCN5L2 inh: 8%; DT40 TDP1 no CPT: inconclusive; TDP1 block: 8%

What do the screens show for `COc1ccc(-n2c(-c3ccccc3)cc3c2CCCC3=O)cc1`?
DT40 TDP1 CPT: -28%; VDR inhibitor: -20%; GCN5L2 inh: -9%; PLK1 PBD inh: -6%; DT40 TDP1 no CPT: inconclusive; TDP1 block: -4%

What do the screens show for `CCN(CC)c1ccc(/C=C2\C(=O)c3ccc(C(=O)O)cc3C2=O)cc1`?
DT40 TDP1 CPT: 3%; VDR inhibitor: -20%; GCN5L2 inh: -17%; PLK1 PBD inh: 6%; DT40 TDP1 no CPT: -1%; TDP1 block: -5%

How did CN(C)CCNC(=O)c1cccc(-c2cnc3c(NC=O)cc(-c4ccc(F)cc4)cn23)c1 do in these assays?
DT40 TDP1 CPT: 4.6µM*; PLK1 PBD inh: -15%; DT40 TDP1 no CPT: 5.2µM*

Results for CC(Oc1ccccc1Cl)C(=O)N(Cc1cccs1)C1CCS(=O)(=O)C1 (stereo unspecified) ?
DT40 TDP1 CPT: -24%; VDR inhibitor: -5%; GCN5L2 inh: 0%; PLK1 PBD inh: -15%; DT40 TDP1 no CPT: inconclusive

How did Cn1cc(-c2nc3cnc(N4CCNCC4)nc3n(C)c2=O)c2ccccc21 do in these assays?
DT40 TDP1 CPT: 5.2µM*; VDR inhibitor: -13%; GCN5L2 inh: inconclusive; DT40 TDP1 no CPT: 5.8µM*

How did Cc1cc(C(F)(F)F)c(C#N)c(SCC(=O)Nc2nc3ccccc3s2)n1 do in these assays?
DT40 TDP1 CPT: inconclusive; VDR inhibitor: -14%; GCN5L2 inh: -6%; PLK1 PBD inh: 24%; DT40 TDP1 no CPT: 18µM*; TDP1 block: -1%

How did Cc1sc2ncnc(NCC(c3ccco3)N(C)C)c2c1C (stereo unspecified) do in these assays?
DT40 TDP1 CPT: -21%; VDR inhibitor: -20%; GCN5L2 inh: -1%; PLK1 PBD inh: -1%; DT40 TDP1 no CPT: inconclusive; TDP1 block: 4%

How did CC(=O)c1cccc(NC(=O)CN2C(=S)NC(C)(C)CC2C)c1 (stereo unspecified) do in these assays?
DT40 TDP1 CPT: 6%; VDR inhibitor: -9%; GCN5L2 inh: -3%; PLK1 PBD inh: 2%; DT40 TDP1 no CPT: 0%; TDP1 block: 1%

Assay outcomes from PubChem BioAssay.
